# Screening data from PubChem.
# A selection: hits, their analogues and other compounds. The true share with any hit is near 2.8%.
# Integrin act MD: activates integrin-mediated alleviation for muscular dystrophy | alpha7betagal myoblasts, beta-gal FDG fluorescence, 48 h | Potency, µM (doses to about 38.3 µM), inactives show top-dose activation, hits mostly activators | 350,000 tested, 0.064% active | AID 624291;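 also: potency is read from the fitted curve at half-maximal effect; 100% = response of the positive control SU9516; nearly all actives have a fitted effect of over 60% in size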
#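 alpha7betagal+/- myoblasts (passage 13, 250/well) treated 48 h at 37C with compounds at 1:260 dilution of DMSO stock. Lysed, then beta-galactosidase activity read as FDG fluorescence (ex 480/em 540) after 30 min, with pre-read for autofluorescence.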
# PTHR1 agonist: PTHR1 (human) receptor agonism. 410,000 tested, 0.075% active. HEK293 GP2 PTHR1 cells, GloSensor cAMP luminescence, 1 h. Potency, µM (doses to about 115 µM), without a hit: at the highest dose activation, actives largely listed as activators; also: potency is read from the fitted curve at half-maximal effect; nearly all actives have a fitted effect of over 55% in size
# Target sequence (Q03431 whole entry, looked up): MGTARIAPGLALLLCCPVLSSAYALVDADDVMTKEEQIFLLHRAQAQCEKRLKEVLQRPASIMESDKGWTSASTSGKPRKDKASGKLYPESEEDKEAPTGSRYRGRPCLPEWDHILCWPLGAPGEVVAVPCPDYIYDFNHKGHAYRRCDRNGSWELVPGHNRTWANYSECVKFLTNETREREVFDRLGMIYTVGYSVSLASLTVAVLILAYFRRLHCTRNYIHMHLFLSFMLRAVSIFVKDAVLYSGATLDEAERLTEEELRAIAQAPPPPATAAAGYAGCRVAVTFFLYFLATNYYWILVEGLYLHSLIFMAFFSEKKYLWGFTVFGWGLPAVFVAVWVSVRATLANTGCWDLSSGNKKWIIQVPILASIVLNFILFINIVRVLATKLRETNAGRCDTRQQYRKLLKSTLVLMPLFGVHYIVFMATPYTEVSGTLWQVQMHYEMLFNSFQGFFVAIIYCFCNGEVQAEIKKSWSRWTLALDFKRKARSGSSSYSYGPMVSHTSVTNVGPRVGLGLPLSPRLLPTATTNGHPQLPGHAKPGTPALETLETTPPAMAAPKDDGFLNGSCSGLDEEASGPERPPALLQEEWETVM
#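 HEK-293-derived GP2 cells expressing PTHR1 and a GloSensor cAMP reporter, 3,000/well, plated overnight, given luciferin plus IBMX (each 0.5 mM as added) for 1 h at 37 °C, then compound for 1 h at 37 °C. Luminescence was read after 15 min at room temperature.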
# CBFb RUNX1 block: inhibitors of human CBF-beta and RUNX1 interaction; 230,000 tested, under 10 active; AlphaScreen CBFb-His/RUNX1-biotin binding, biochemical; Q01196+Q13951; AID 1477; Potency, µM (highest dose often 59.8 µM), for the others: at the highest dose activity, negative = inhibition, actives largely listed as inhibitors; also: % of control where 0% means no effect
#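 AlphaScreen proximity signal reports loss of binding between His-tagged CBF-beta and biotin-labelled RUNX1, each at 30 nM. Proteins are pre-associated for 20 minutes, compounds added for 15 minutes, then beads for 90 minutes, all at ambient temperature.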
# D3 antag: blocks the human D3 dopamine receptor. D3R cells, DiscoveRx beta-arrestin luminescence, antagonist mode; stronger effect = lower value. max response, negative = inhibition, %. P35462. 360,000 tested, 2.5% active; in the data active = max response below about -50%; inconclusive = no clear call, values can overlap the other calls; also: % is scaled to controls: 0 for no effect and ±100 for the full control effect
#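 Cells plated overnight at 1500 cells/well, then exposed to library compounds with dopamine controls for 90 minutes at 37 degrees C. DiscoveRx reagent added for 30–60 minutes at room temperature; luminescence read, quantitative HTS format.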
# DRD3 agonist: activates the human D3 dopamine receptor; max activation, %; D3R DiscoveRx beta-arrestin cells, luminescence, 90 min; AID 652048; 410,000 tested, 0.58% active; in the data active = max activation above about 30%; also: 0% is about no effect
#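 Agonist-mode cell screen: cells plated at 1500/well and incubated overnight at 37 °C, then exposed to library compounds for 90 min at 37 °C. Detection reagent was added for 30–60 min at room temperature, and luminescence was read.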
# MBNL1-CUG inh: MBNL1-poly(CUG) RNA binding inhibition; 280,000 tested, 0.036% active; TR-FRET MBNL1-His/biotin-(CUG)12 binding, 665/545 ratio; Potency, µM (highest dose often 57.5 µM), inactives show at the highest dose activity change, negative = inhibition, usual class: inhibitors; Q9NR56; active = well fitted inhibition curve with a large enough effect in the signal ratio, with a control signal flat, not every such curve was filed as active; inconclusive = small, poorly fitted or top-dose-only effect, or effect the other way, or a change in a side signal; inactive = no such curve, though single readings can be large or run the other way; the % refers to the signal ratio; also: potency is read from the fitted curve at half-maximal effect; % is scaled to controls: 0 for no effect and ±100 for the full control effect
#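 MBNL1-His + Biotin-(CUG)12, cpd titration 92 nM–58 uM; Tb anti-His Ab 0.055 ng/ul, SA-XL665 5 nM (final); 60 min RT; ratiometric 665/545 nm, Ex 340 nm; normalized to buffer and full-complex controls.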
# * hit, by the source's call; i = inactive; ? = inconclusive; . = no result shown; ! = a repeat was not active; [ ] = dose if it differs, or a comment. Unless noted, calls follow the shape of the dose curve; as a rule, active = well fitted curve in the direction sought with a large enough effect; inconclusive = small, poorly fitted or top-dose-only effect, or another doubt; inactive = no such curve, though single readings can be large; an effect the other way counts as inactive or inconclusive.
SMILES,Integrin act MD,PTHR1 agonist,CBFb RUNX1 block,D3 antag,DRD3 agonist,MBNL1-CUG inh
O=C(CN1CCCN(Cc2ccccc2Cl)S1(=O)=O)NCc1ccccc1,.,i,.,.,0,.
CCOc1ccc(NC(=S)N2CCCN(Cc3cccc(Cl)c3)C2)cc1,-51%,i,-11%,-74*,-13,-7%
COCCn1c(=O)c2c(nc3n2CCCN3CCc2ccccc2)n(C)c1=O,44%,i,.,14,102*,-2%
O=C(/C=C/c1ccccc1)OCc1ccccc1,.,.,.,.,4,.
COc1ccc(CN=Cc2[nH]c3ccc(Br)c(Cl)c3c2O)cc1,-35%[7.66 µM],i,8%,-74*,4,?
O=C(O)CN(C1CCCCC1)S(=O)(=O)c1ccc(F)cc1,28%,i,-18%,46,-1,-9%
Cc1cccc(OCCC(=O)Nc2ccc(S(=O)(=O)N3CCCC3)cc2)c1,-21%,-15%,-1%,-6,-2,-6%
C=CCc1cc(Cl)ccc1OCCN(C)C,-1%,i,-3%,-55*,-55,0%
CCC(O)OC(O)CC (stereo not drawn),.,.,2%[21.7 µM],.,.,.
CCOC(=O)Cc1csc(NC(=O)Cn2cnc3c2c(=O)n(C)c(=O)n3C)n1,19%,i,-4%,-16,-9,3%
O=C(NC1CC2CCCC(C1)N2Cc1ccc(F)cc1)c1ccc(F)cc1 (stereo not drawn),42%,-16%,.,-108*,-22,4%
CC1CC(C)CN(S(=O)(=O)c2ccc(C(=O)N(C)Cc3ccccc3)cc2)C1 (stereo not drawn),3%,-35%,.,26,1,.
CC(CNCC1CCCO1)COc1ccccc1 (stereo not drawn),-4%,i,0%,-79*,-18,0%
O=C(Nc1ccccc1F)N1CCc2ccccc2C1,46%,?,.,-2,-11,1%
Cc1cccc(/N=C/c2c(O)ccc3oc4c(c23)CCCC4)n1,-14%,-22%,16%,?,-7,16%
CCOC(=O)Cn1c(=O)oc2cc(S(=O)(=O)N3CCN(c4ccccc4OC)CC3)ccc21,.,-24%,.,.,-4,.
CCN(Cc1ccccc1)c1ccc(N=Nc2nn(C)c(C)c2[N+](=O)[O-])cc1,-34%,i,.,-51*,-12,?
CC(C)(C)n1nnnc1C(c1ccccc1)N1CCN(C/C=C/c2ccccc2)CC1 (stereo not drawn),.,-5%,.,-57*,-10,.
CCN(CC)CCOC(=O)c1cccc(Br)c1,-28%,-9%[57.5 µM],8%,-58*,-15,-7%
COc1ccc(S(=O)(=O)N(CCCN2CCOCC2)Cc2cccc(OC)c2OC)cc1,-19%,-4%[57.5 µM],0%,-76*,-12,-4%
C=CCc1ccccc1OCCn1ccnc1,14%,-2%[57.5 µM],3%,-52*,6,-4%
O=[N+]([O-])c1ccc(C(O)CN2CCN(c3ccccc3)CC2)cc1 (stereo not drawn),-31%,-12%,.,2,34*,25%
C[C@@H]1CN([C@H](C)CO)C(=O)c2cc(C#CC3CCCCC3)cnc2O[C@H]1CN(C)Cc1cccnc1,5%,-24%,.,22,2,.
CC1(C)CC(=O)c2cc(C(=O)Nc3ccccc3Cl)c(=O)n(-c3ccc(Cl)cc3)c2C1,.,-15%,.,.,-4,.
CCOC(=O)c1c(NC(=O)COC(=O)Cn2cnc3ccccc32)sc2c1CCC(C)C2 (stereo not drawn),-31%,i,-7%,0,12,5%
SMILES,Integrin act MD,PTHR1 agonist,CBFb RUNX1 block,D3 antag,DRD3 agonist,MBNL1-CUG inh
O=S(=O)(c1ccc(F)cc1)N(Cc1nc(-c2ccccc2)no1)C1CCCCC1,.,-2%,.,.,-3,.
C=C(NC(=O)C(=C)NC(=O)c1csc(C2=N[C@@H]3c4csc(n4)[C@H]4NC(=O)c5csc(n5)[C@H]([C@](C)(O)[C@@H](C)O)NC(=O)[C@H]5CSC(=N5)C(=CC)NC(=O)C([C@@H](C)O)NC(=O)c5csc(n5)[C@]3(CC2)NC(=O)[C@H](C)NC(=O)C(=C)NC(=O)[C@H](C)NC(=O)C([C@@H](C)CC)NC2C=Cc3c([C@H](C)O)cc(nc3C2O)C(=O)O[C@@H]4C)n1)C(N)=O (stereo partly drawn),.,.,.,.,-1,.
COc1ccccc1N1CCN(CCCNC(=O)C2CCCN(c3ncnc4c3nc3n4CCCCC3)C2)CC1 (stereo not drawn),-58%,-30%,.,-104*,-20,-9%
CC(C)c1cccc(OCCN2CCCC2)c1,9%,i,.,-100*,-19,-5%
O=C(C1CCCCC1)N1CCCn2c1nc1ccccc12,-20%,-15%[57.5 µM],3%,8,0,-9%
CC(C)C1=NN2C(=N)CC(=O)N=C2S1,14%,-38%[57.5 µM],0%,-63*,5,-8%
CC(=NNC(=S)Nc1ccc(C)cc1)c1ccccn1,-5%,-18%,.,-50*,4,.
CCOC(=O)C1(CCOc2ccccc2)CCN(Cc2ccc(O)cc2)CC1,-17%,-31%,.,?,-24,-17%
c1ccc(-c2ccccc2OCCN2CCCC2)cc1,-17%,-14%,.,-63*,-23,-9%
Cn1c(C(=O)NCCN2CCN(c3ccccc3F)CC2)cc2c(=O)n(C)c3ccccc3c21,-1%,-12%,4%,-22,-7,-4%
CC(=O)NC1CC2CCCC(C1)N2Cc1ccc(C)cc1 (stereo not drawn),0%,i,.,-113*,-7,5%
CN(CCCOc1ccccc1F)Cc1ccccc1,5%,6%,.,-85*,-31,-5%
Cc1nc2c(OCc3ccc(C(F)(F)F)cc3)cccn2c1N(C)Cc1cccs1,.,-54%,.,-25,-23,.
CCOc1ccc(NC(=O)CSc2nccn2-c2cccc(C)c2C)cc1,.,-28%,.,.,-9,.
Cc1ccc(NC(=O)c2ccc([N+](=O)[O-])s2)cc1S(=O)(=O)N1CCOCC1,-73%,-19%,.,1,4,.
COc1cc(-c2nnc(-c3ccco3)o2)ccc1OCc1ccccc1,22%,-37%[57.5 µM],4%,36,30*,7%
Cc1ccc2c(c1)c(=O)c(S(=O)(=O)c1ccc(C)c(C)c1)cn2CC(=O)Nc1ccccc1,.,4%,.,.,38*,.
COc1cccc(OC)c1OCCNCC1COc2ccccc2O1 (stereo not drawn),.,-36%,-3%,-94*,-84,.
N#C/C(=C/c1ccco1)C(N)=S,6%,i,?,?,-6,?
O=C(N/N=C/c1cc([N+](=O)[O-])ccc1O)NC12CC3CC(CC(C3)C1)C2,0%,i,?,-22,-4,9%
COc1cc2c(-c3ccccc3Cl)nc3c(c(C)nn3-c3ccccc3)c2cc1OC,.,i,.,.,59*,.
CCCCNC(=O)N(O)C1N(/N=C/c2ccco2)C(=S)SC1(C)C (stereo not drawn),0%,6%,.,7,7,.
CCc1nn2c(N)c(/C=C3\C=Nc4ccccc43)c(=O)nc2s1,?,-4%,?,-50*!,-10,?
